Screening data: PubChem, National Center for Advancing Translational Sciences (NCATS)
RORg inh = qHTS for inhibitors of ROR gamma transcriptional activity. Drosophila S2 Gal4-RORgamma UAS-luciferase reporter, 20 h. Potency, µM (highest dose often 53.6 µM), inactives show at the top dose activity change, negative = inhibition, usual class: inhibitors. 5.4% of 310,000 active. AID 2551, 2010; note: nearly all actives have a fitted effect of over 60% in size
Target sequence (P51450 whole entry, looked up, the tested form may be a part): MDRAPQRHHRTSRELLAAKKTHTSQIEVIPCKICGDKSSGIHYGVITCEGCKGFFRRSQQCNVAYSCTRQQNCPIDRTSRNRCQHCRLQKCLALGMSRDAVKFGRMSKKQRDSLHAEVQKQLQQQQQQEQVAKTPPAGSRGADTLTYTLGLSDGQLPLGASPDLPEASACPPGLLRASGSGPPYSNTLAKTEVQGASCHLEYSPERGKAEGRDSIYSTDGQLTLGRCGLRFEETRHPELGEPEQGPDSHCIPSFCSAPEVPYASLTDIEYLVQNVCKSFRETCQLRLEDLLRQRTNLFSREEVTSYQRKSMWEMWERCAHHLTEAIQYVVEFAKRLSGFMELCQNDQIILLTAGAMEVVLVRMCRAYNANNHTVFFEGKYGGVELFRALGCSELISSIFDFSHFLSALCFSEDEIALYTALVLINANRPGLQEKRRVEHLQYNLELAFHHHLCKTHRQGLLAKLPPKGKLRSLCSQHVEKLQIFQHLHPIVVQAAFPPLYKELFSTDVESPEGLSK
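Luciferase reporter read in Schneider cells carrying Gal4-RORγ (mouse) and UAS-Photinus luciferase; cells given compound 1 h before 700 uM copper sulfate induction, then incubated 20 h at ambient temperature.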
VP16 counter = VP16 counterscreen qHTS for inhibitors of ROR gamma transcriptional activity | 3.5% of 310,000 active | Drosophila S2 Gal4-VP16 UAS-luciferase, luminescence, 20 h | Potency, µM (series often up to 53.6 µM), inactives show at the highest dose activity, negative = inhibition, usual class: inhibitors | AID 2546, 2010;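 note: Gal4-VP16 expression switched on by copper sulfate through the metallothionein promoter; nearly all actives have a fitted effect of over 50% in size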
KinaseGlo FLuc = Counterscreen for Luciferase (Kinase-Glo TM) Inhibition | Luciferin 4-monooxygenase (Photuris pensylvanica), Q27757 | 0.28% of 200,000 active | Kinase-Glo luciferase, ATP luminescence, 8 min | Potency, µM (series often up to 38.3 µM), inactives show top-dose activity change, negative = inhibition, usual class: inhibitors; note: nearly all actives have a fitted effect of over 60% in size
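Recombinant Kinase-Glo luciferase, 10 uM ATP (linear range), luciferin; imidazole pH 7.2 / KCl / MgCl2 / Tween / BSA buffer; 8 min RT; luminescence.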
Active calls of the source: *; ? = inconclusive; · = no result shown; [ ] = another dose, or the depositor's remark. In the library only some 6.2% were active in any assay of this set; here they are far more common. Calls come from the whole dose curve; as a rule, active = well fitted curve in the direction sought with a large enough effect; inconclusive = small, poorly fitted or top-dose-only effect, or another doubt; inactive = no such curve, though single readings can be large; an effect the other way counts as inactive or inconclusive. % is set by controls: 0 for no effect and ±100 for the full control effect; potency is the fitted concentration of half-maximal effect.

SMILES	RORg inh	VP16 counter	KinaseGlo FLuc
C=C(C)CSc1cc(C)nc2c(-c3ccccc3)c(C)nn12	11µM*	?	·
CN(C)/C=N/c1ncc(-c2ncc(C(F)(F)F)cc2Cl)cn1	3%	1%	-3%
Cc1ccc(NC(=O)c2cnccn2)c(OC(F)F)c1	13%[0.365 µM]	·	1%
O=C(N/N=C/c1ccc([N+](=O)[O-])o1)C1CCCC1	-38%	-28%	·
CCC(SC1=NCCS1)C(=O)Nc1ccc(S(N)(=O)=O)cc1 (stereo not drawn)	-16%	-19%	2%
COc1ccc(N2C(=O)CC(Sc3nccc(C)n3)C2=O)cc1 (stereo not drawn)	-13%	?	-2%
Cc1cc(C)n2nc(SCC(=O)Nc3ccc(O)cc3)nc2n1	5%	-2%	·
CC1CC(C)(C)NC(=S)N1CCCC(=O)N1CCN(c2ccc(F)cc2)CC1 (stereo not drawn)	10µM*	-95%	-5%
C=CCSc1nnc(-c2sc(-c3ccccc3)nc2C)n1C	30%	18%	5%
CCC(=O)c1ccc(OCC(=O)Nc2nn3cnnc3s2)cc1	-12%	-6%	-1%
NC(=O)C(=O)NN=C1C2CC3CC(C2)CC1C3	-15%	7%	6%
CC(C)c1ccc(NC(=S)N2CCCC(c3ccc(F)cc3)=N2)cc1	11µM*	-12%	·
Cc1cc(NC(c2ccc(Cl)cc2)c2ccc3cccnc3c2O)no1 (stereo not drawn)	0.79µM*	2µM*	0%
COc1ccc(OC)c(C(C)NC(=O)C23CC4CC(CC(C4)C2)C3)c1 (stereo not drawn)	16%	1%	·
Cn1c(=O)c(C(=O)NNC(=O)c2ccccc2Cl)c(O)c2ccccc21	11µM*	?	·
CC(=O)Nc1ccc(OCC(O)Cn2c(C(C)C)nc3ccccc32)cc1 (stereo not drawn)	-1%	4%	0%
Cc1cc(C(=O)N2CCN(c3cccc(Cl)c3)CC2)c(C)o1	-35%	9%	-5%
O=C(CCC(=O)Nc1nnc(C2CCCCC2)s1)Nc1ccccc1	4%	11%	·
CC(c1ccccc1)N1C(=O)/C(=C/c2ccncc2)SC1=S (stereo not drawn)	?	16µM*	·
CC(C)C[C@H](NC(=O)c1[nH]cnc1C(=O)N[C@@H](C)C(=O)OC(C)(C)C)C(=O)OCc1ccccc1	16µM*	?	·
Cc1ccc(NC(=O)CCCn2c(=O)[nH]c3ccsc3c2=O)cc1	1%	-1%	·
CCOc1ccc(NC(=S)N(CCCN2CCCC2)Cc2cccn2Cc2ccc(Cl)cc2)cc1	13µM*	-2%	-3%
CC1CCCC/C1=N\NC(=S)Nc1ccccc1 (stereo not drawn)	-111%	-1%	-2%
CCOC(=O)C(CSCC(=O)c1ccc(Cl)cc1Cl)NC(=O)OC(C)(C)C (stereo not drawn)	?	?	-1%
CC(NC(=O)COc1ccccc1)C(c1cccs1)N1CCCC1 (stereo not drawn)	4%	0%	-1%
SMILES	RORg inh	VP16 counter	KinaseGlo FLuc
O=C1OC2(O)C3C4C=CC(C4)C3C(=O)N2c2ccccc21 (stereo not drawn)	21%	-1%	·
Fc1cccc(NC(=S)NC2CCCCCCC2)c1	3.5µM*	7.1µM*	·
O=C(Cc1ccccc1)Nc1ccc(CN2CCOCC2)cc1	-30%	?	-1%
CC(Sc1cccc[n+]1[O-])c1ccccc1 (stereo not drawn)	-25%	-2%	·
O=c1cc(CSc2ccc(Cl)cc2)nc(-c2ccccn2)[nH]1	4µM*	4.5µM*	·
CCOc1ccc(NC(=S)Nc2cccc3cnccc23)cc1	18µM*	?	0%
CCCn1c(C(C)Nc2nc(-c3cccc(Br)c3)cs2)nc2ccccc21 (stereo not drawn)	4.5µM*	?	·
Cn1c(=O)c2[nH]c(COc3ccc(C(C)(C)C)cc3)nc2n(C)c1=O	-3%	?	·
CCc1cccc2c1NC(=O)C21OCCO1	3%	1%	·
O=C(/C=C/c1ccc([N+](=O)[O-])cc1)NCc1ccccn1	27%	-1%	-1%
CCOC(=O)C(=O)Nc1ccc([N+](=O)[O-])cc1OC	0%	-11%	1%
CCSc1nnc(NC(=O)[C@@H](NC(=O)c2cccc(C)c2)C(C)C)s1	32%	-1%	3%
CCN(c1ccccc1)S(=O)(=O)c1csc(C(N)=O)c1	4%	3%	·
COc1ccc(CSC2=CS(=O)(=O)c3ccccc3N2)cc1	16%	3%	1%
Cc1ccc(COC(=O)Cc2coc3cc(O)ccc23)cc1	5.6µM*	7.1µM*	·
COc1ccc(NC(=O)Cn2c(C)cc(=O)c3ccccc32)cc1	14%	?	13%
COc1ccccc1-c1nc(SCC(=O)Nc2ccccc2F)n[nH]1	-17%	16%	·
Cc1cc(NC(=S)NC(=O)/C=C/c2ccc(S(=O)(=O)N3CCOCC3)cc2)ccc1Br	7.1µM*	-6%	-2%
O=C1C2=CC[C@H]3C(=O)N(Cc4ccccc4)C(=O)[C@@H]3[C@@H]2[C@H](O)[C@@H]2O[C@H]12	2.2µM*	?	·
O=C(Nc1nc2ccccc2n1CCN1CCCC1)C1CCCCC1	7.1µM*	10µM*	-17%
S=C(Nc1ccc2snnc2c1)N1CCN(c2ccccn2)CC1	-20%	5%	-1%
O=C(CCCN1C(=O)/C(=C/c2cccs2)SC1=S)NNC(=O)c1ccncc1	-20%	-24%	-1%
CCOc1ccc(C(=O)CC(Sc2ccc(C)cc2)C(=O)O)cc1 (stereo not drawn)	4.5µM*	?	0%
CCCC(=O)NC(c1ccc(C(C)C)cc1)c1ccc2cccnc2c1O (stereo not drawn)	2.2µM*	2.8µM*	·
O=C(O)CCCCCN1C(=O)/C(=C\c2ccc(-c3ccc(Cl)cc3)o2)SC1=S	28%	9%	·
SMILES	RORg inh	VP16 counter	KinaseGlo FLuc
S=C(c1nc2ccccc2[nH]1)N1CCOCC1	5µM*	6.3µM*	3%
CC(=O)Nc1ccc(OCC(O)Cn2c(CO)nc3ccccc32)cc1 (stereo not drawn)	1%	-14%	1%
CCn1cc(CN2N=C(C)CC2c2ccccc2)c(C)n1 (stereo not drawn)	-8%	-2%[10 µM]	-2%
O=C(CCCc1ccccc1)NCc1ccc(Cl)cc1	-12%	0%	·
C=C(C)CC(Nc1ccc(OC)cc1)c1ccco1 (stereo not drawn)	19%	-8%	-5%
CC(C)CC(=O)Nc1ccc(C(=O)CN2CCN(c3ccc(O)cc3)CC2)cc1	-15%	-11%	·
O=C(c1ccc([N+](=O)[O-])o1)N1CCOCC1	16µM*	-4%	4%
CC1SC(c2ccc(F)cc2)NC1=O (stereo not drawn)	1%	2%	2%
CCOc1ccc(CCN2C(=O)C(=O)N([C@H](CCCN(C)Cc3ccccc3)CNCc3ccccc3)C[C@@H]2C(C)C)cc1	40%	-1%	·
Cc1onc(-c2ccccc2)c1C(=O)NNC(=S)NC(=O)/C=C/c1cccs1	3.5µM*	4.5µM*	0%
